{
  "source": "PubChem BioAssay AID2284357",
  "about": "(EPA ToxCast)",
  "note": "Results filed as inconclusive are left out. Active and inactive are the calls of the source. How the source made its calls: active means hit-call score of the fitted dose curve at least 0.9, where 1 is the maximum; inconclusive means response in the unintended direction; inactive means score below 0.9.",
  "data": [
    {"tested_on": "zebrafish Androgen Receptor (AR), gene 100005148", "assay": "ATG_zfAR_EcoTox2: Attagene TRANS-FACTORIAL EcoTox-2 HepG2 Assay for zebrafish Androgen Receptor (AR)", "procedure": "ATG_EcoTox2 is a cell-based, multiplexed assay created by modifying the existing Attagene TRANS-FACTORIAL system to include a panel of nuclear receptors from some or all the following species: human (Homo sapiens), african clawed frog (Xenopus laevis), rainbow trout (Oncorhynchus mykiss), japanese medaka (Oryzias latipes), and zebrafish (Danio rerio). The ECOTOX2-FACTORIAL format uses HepG2, a human liver cell line, with measurements taken at 24 hours after chemical dosing in a 24-well plate. ATG_zfAR_EcoTox2 is one of 29 assay components calculated in the ATG_EcoTox2 assay. It is designed to make measurements of mRNA induction, a form of inducible reporter, as detected with fluorescence intensity signals by Reverse transcription polymerase chain reaction (RT-PCR) and Capillary electrophoresis technology.The assay endpoint ATG_zfAR_EcoTox2 was analyzed in the positive analysis fitting direction relative to DMSO as the negative control and baseline of activity. Using a type of inducible reporter, measures of mRNA for gain-of-signal activity can be used to understand the reporter gene at the transcription factor-level as they relate to the gene AR. Furthermore, this assay endpoint can be referred to as a primary readout, because this assay has produced multiple assay endpoints where this one serves a reporter gene function. To generalize the intended target to other relatable targets, this assay endpoint is annotated to the nuclear receptor intended target family, where the subfamily is steroidal.\nHuman liver HepG2 cells are transiently transfected with multiple reporter transcription units (MRTUs) in 6-well plates using FuGene 6 reagent (Roche; 3 ml FuGene/1 mg DNA). The MRTU constructs are regulated by a cis-regulating element (promoter). Each RTU expresses a GAL4-UAS that regulates the transcription of a nearby target reporter gene sequence. A major difference between the CIS and TRANS system is that in CIS activities of endogenous TFs are measured, whereas the TRANS assay evaluates changes in activities of exogenous, chimeric NR-Gal4 proteins. […] At the end of 24 hour incubation, total RNA was isolated using TriZol reagent (Invitrogen). The isolated RNA is then reverse-transcribed using oligo(dT) primer and Mo-MLV reverse transcriptase (Invitrogen) with DNAse I (Ambion) treatment for 30 min. The one-tenth of the produced cDNA was amplified by PCR using Taq DNA polymerase (Invitrogen) and two reporter sequence-specific primers. The PCR products were fluorescently labeled by primer extension with 6-arboxyfluorescein (6-FAM) 5'-labeled reporter sequence-specific primer (2 min at 95 C, 20 s at 68 C and 10 min at 72 C) and these products were digested with 5U of HpaI (New England Biolabs) for 2h at 37 C. The fragments were purified using Qiaquick PCR columns (Qiagen), analyzed on an ABI 3130xL genetic analyzer (Applied Biosystems) with peak positions identified by using a set of X-rhodamine (ROX)-labeled MapMarker1000 molecular weight standards (BioVentures). The raw capillary electrophoresis data was processed using Attagraph software (Attagene).", "values": [
      {"smiles": "CC(C)OC(=O)C(C)(C)Oc1ccc(C(=O)c2ccc(Cl)cc2)cc1", "outcome": "inactive"},
      {"smiles": "Cc1cccc(Nc2cc(Cl)nc(SCC(=O)O)n2)c1C", "outcome": "inactive"},
      {"smiles": "C=C(c1ccc(C(=O)O)cc1)c1cc2c(cc1C)C(C)(C)CCC2(C)C", "outcome": "inactive"},
      {"smiles": "C[C@@H]1C[C@H]2[C@@H]3CCC4=CC(=O)C=C[C@]4(C)[C@@]3(F)[C@@H](O)C[C@]2(C)[C@@]1(O)C(=O)COP(=O)(O)O", "outcome": "inactive"},
      {"smiles": "Cc1ccc(C)c(OCCCC(C)(C)C(=O)O)c1", "outcome": "inactive"},
      {"smiles": "CC(C)(Oc1ccc(Cl)cc1)C(=O)O", "outcome": "inactive"},
      {"smiles": "CC(c1cc2ccccc2s1)N(O)C(N)=O", "note": "(centres undefined)", "outcome": "inactive"},
      {"smiles": "CC(C)(Oc1ccc(C2CC2(Cl)Cl)cc1)C(=O)O", "note": "(centres undefined)", "outcome": "inactive"},
      {"smiles": "C[C@]12C=CC(=O)C=C1CC[C@@H]1[C@@H]2C(=O)C[C@@]2(C)[C@H]1CC[C@]2(O)C(=O)CO", "outcome": "inactive"}
    ]}
  ]
}
